Screens (PubChem)
HT1080NT lethal – qHTS for induction of synthetic lethality in tumor cells producing 2HG: qHTS for the HT-1080-NT fibrosarcoma cell line; HT-1080-NT fibrosarcoma viability, CellTiter-Glo ATP luminescence, 48 h; Potency, µM (titrated, usually from 46.1 µM), inactives show top-dose activity, negative = less viability, most hits filed as cytotoxic; hit rate 1.6% among 360,000; AID 686970, 2013;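 note: NT is the 2HG producing partner of a matched IDH1 knockdown line; potency is the fitted concentration of half-maximal effect; 0% = DMSO-treated cells and -100% = media-only wells without cells; nearly all actives have a fitted effect of over 55% in size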
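Fibrosarcoma NT cells, 750 per well in 5% FBS RPMI, were exposed to compound for 48 hours. Viability: CellTiter-Glo luminescence.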
TDP1 cell noCPT – qHTS for Inhibitors of human tyrosyl-DNA phosphodiesterase 1 (TDP1): qHTS in cells in absence of CPT; DT40 Tdp1-/- hTDP1 cells, no CPT, ATP luminescence, 48 h; Potency, µM (doses to about 46.2 µM), for the others: at the top dose activity change, negative = growth inhibition, most hits filed as inhibitors; hit rate 15% among 420,000; AID 686978, 2013; note: potency is the fitted concentration of half-maximal effect; nearly all actives have a fitted effect of over 55% in size
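Growth of hTDP1-complemented DT40 Tdp1-knockout cells is measured by ATP luminescence after at least 48 hr compound exposure at 37 °C, with DMSO substituting for the 20 nM CPT used in the parallel screen.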
12-LOX inh – Primary qHTS assay for inhibitors of human arachidonate 12S-lipoxygenase (ALOX12): Round 2; purified 12hLO, xylenol orange hydroperoxide absorbance; Polyunsaturated fatty acid lipoxygenase ALOX12 (Homo sapiens), P18054; Potency, µM (highest dose often 108 µM), inactives show at the top dose activity change, negative = inhibition, hits mostly inhibitors; hit rate 1.1% among 580,000; AID 1671190, 2021; note: potency is the fitted concentration of half-maximal effect
Target sequence (P18054 whole entry, looked up): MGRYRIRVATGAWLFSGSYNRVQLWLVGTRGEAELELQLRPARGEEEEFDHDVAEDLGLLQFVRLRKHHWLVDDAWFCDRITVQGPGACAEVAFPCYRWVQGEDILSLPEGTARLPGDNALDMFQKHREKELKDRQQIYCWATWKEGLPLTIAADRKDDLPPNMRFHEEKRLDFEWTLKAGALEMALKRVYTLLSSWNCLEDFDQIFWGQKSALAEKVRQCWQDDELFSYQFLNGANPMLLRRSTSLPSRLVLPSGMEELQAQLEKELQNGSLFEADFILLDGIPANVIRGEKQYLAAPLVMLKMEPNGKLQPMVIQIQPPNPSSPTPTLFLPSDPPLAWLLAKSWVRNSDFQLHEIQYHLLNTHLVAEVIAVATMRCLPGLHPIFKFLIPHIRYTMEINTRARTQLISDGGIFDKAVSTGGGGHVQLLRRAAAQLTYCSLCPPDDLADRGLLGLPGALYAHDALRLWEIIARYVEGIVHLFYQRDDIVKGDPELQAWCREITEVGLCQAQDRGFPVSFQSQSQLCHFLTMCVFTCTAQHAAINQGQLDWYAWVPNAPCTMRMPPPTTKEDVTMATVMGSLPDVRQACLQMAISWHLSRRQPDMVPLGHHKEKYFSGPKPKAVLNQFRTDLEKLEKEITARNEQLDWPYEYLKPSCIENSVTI
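Purified human 12hLO at 150 nM in 25 mM Hepes, 0.01% Triton X-100, pH 7.0, preincubated 15 min at room temperature with compound. Reaction started with 40 uM arachidonic acid, 30 min at room temperature. Hydroperoxide measured by Fe-xylenol orange, 573/405 nm absorbance ratio.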
TDP1 cell CPT – qHTS for Inhibitors of human tyrosyl-DNA phosphodiesterase 1 (TDP1): qHTS in cells in presence of CPT. hit rate 12% among 420,000. chicken DT40 Tdp1-/-;hTDP1 cells + 20 nM CPT, ATP luminescence, 48 h. Potency, µM (top dose mostly 46.2 µM), for inactives: at the highest dose activity change, negative = growth inhibition, most hits filed as inhibitors; note: potency is the fitted concentration of half-maximal effect; nearly all actives have a fitted effect of over 55% in size
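Cell growth measured by CellTiter-Glo luminescence after a minimum 48 h, 37 C compound exposure with 20 nM CPT in Tdp1-knockout DT40 cells stably expressing hTDP1, seeded 400/well; qHTS titration format.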
IL-1B inflam inh – qHTS for Inhibitors of Inflammasome Signaling: IL-1-beta AlphaLISA Primary Screen | THP-1 LPS/ATP IL-1B secretion, AlphaLISA, 16 h; stronger effect = lower value | activity change, % at 57.5 µM | hit rate 4.7% among 360,000 | AID 743279, 2014; in the data active = activity change below about -50%; inconclusive = mostly about -30% to -49%
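Secreted IL-1B measured by AlphaLISA bead assay after 16 h compound exposure of THP-1 cells; compounds (final up to 57.5 uM) added 1 h before LPS (250 ng/mL) and ATP (1.25 mM) stimulation; lower signal means less secretion.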
HT1080 IDH1KD tx – qHTS for induction of synthetic lethality in tumor cells producing 2HG: qHTS for the HT-1080-IDH1KD cell line; HT-1080 IDH1 knockdown viability, ATP luminescence, 48 h; Potency, µM (series often up to 46.1 µM), for the others: at the highest dose activity, negative = toxicity, most hits filed as cytotoxic; hit rate 2% among 360,000; AID 686971, 2013;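 note: potency is the fitted concentration of half-maximal effect; 0% = DMSO wells and -100% = cell-free medium wells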
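Cytotoxicity counter-line: IDH1KD HT-1080, 48 h, CellTiter-Glo. Curves classed by r2, magnitude and activity.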
Starred values were filed as active, the others as inactive; i = inactive; ? = inconclusive; . = not tested or not shown; [ ] = remark or other dose. The sample as a whole holds a higher share of hits than the screen did. Unless noted, calls come from the whole dose curve; as a rule, active = well fitted curve in the direction sought with a large enough effect; inconclusive = small, poorly fitted or top-dose-only effect, or another doubt; inactive = no such curve, though single readings can be large; an effect the other way counts as inactive or inconclusive. Unless noted, % is set by controls: 0 for no effect and ±100 for the full control effect.

SMILES	HT1080NT lethal	TDP1 cell noCPT	12-LOX inh	TDP1 cell CPT	IL-1B inflam inh	HT1080 IDH1KD tx
Cc1ccc2oc(=O)c3cnn(CC(=O)NC4CCN(Cc5ccccc5)CC4)c3c2c1	2%	21µM*	35%	16µM*	-10	4%
O=C(CCC[C@@H]1[C@H]2CCCN3CCC[C@@H](CN1C(=O)c1cccnc1)[C@@H]23)NCCCN1CCCC1=O	.	.	-2%	.	.	.
O=C(NC1CC1)[C@@H]1CN(Cc2ccc(Cl)cc2F)C[C@H]1CO	.	.	45µM*	.	.	.
CCOC(=O)/C=C/C(=O)OCC(=O)Nc1cccc(Cl)c1Cl	-4%	?	-7%	-18%	-12	-11%
O=C(CSc1nc(-c2ccccc2)nc2cc(=O)[nH]n12)Nc1ccccc1F	.	.	4%	.	.	.
CC(=O)N1CCCc2cc(S(=O)(=O)N3CCC(C(=O)NCc4cccc(C)c4)CC3)ccc21	.	?	-16%	-57%	.	.
COC[C@@H]1CCCN1c1ccc2c(c1)O[C@@H](COCc1ccccc1)CN([C@H](C)c1ccccc1)S2(=O)=O	-18%	23µM*	-2%	?	-20	-2%
Cc1ccccc1NS(=O)(=O)c1ccc2c3c(cccc13)C(=O)N2C	-14%	?	-24%	?	i	-24%
Cc1ccc(C)c(C(=O)CSc2nnnn2-c2cccnc2)c1	11%	16µM*	54%	-10%	-7	2%
COCCN1C(=O)[C@H]2CN(Cc3ccc(C)c(C)c3)C[C@H]2C1=O	.	.	21%	.	.	.
COc1cc(CNC(=O)c2nc(C(O)c3ccccn3)oc2C)cc(OC)c1 (centres undefined)	.	.	1%[176 µM]	.	.	.
O=C(C(=O)N(Cc1ccccc1)Cc1ccccc1)c1c(-c2ccccc2)[nH]c2ccccc12	?	21µM*	?	10µM*	?	?
CNC(=O)Cn1nc(-c2ccc(C)cc2)c2ccccc2c1=O	-12%	15µM*	23%	?	24	-11%
COc1cc(NC(=O)c2cc3cccc(OC)c3o2)cc(C(=O)Nc2cccc(C(F)(F)F)c2)c1	?	5.2µM*	-11%	6.5µM*	40	-17%
COc1ccc(OC)c(C(C)NC(=O)CCc2c(C)c3ccc(OC)cc3oc2=O)c1 (centres undefined)	.	.	3%	.	.	.
CCOCCn1ccc2c(OCC(=O)Nc3ccccc3OC)cccc2c1=O	?	?	?	?	-60*	-23%
O=C(Nc1ccccc1)O[C@@H]1C[C@H]2CCC(=O)N3CC[C@@H](C1)[C@@H]23	.	11µM*	.	?	.	.
CCOC(=O)c1c(C)oc2ccc(N(C(=O)Oc3ccccc3)S(=O)(=O)c3ccccc3)cc12	.	-29%	-16%	2%	.	.
O=C(CCN1C(=O)/C(=C\c2ccccc2)SC1=S)N1CCCCC1	-1%	10µM*	-1%	9.2µM*	-100*	?
COc1ccc(N2CCCS2(=O)=O)cc1NS(=O)(=O)c1ccc(F)c(C)c1	.	.	4%	.	.	.
O=C(NCC1CCCO1)c1ccc2c(c1)N(Cc1ccccc1)C(=O)CS2=O (centres undefined)	0%	?	-2%[57.4 µM]	15µM*	-8	3%
CCC(c1nnnn1Cc1cccs1)N1CCN(c2nc3ccccc3s2)CC1 (centres undefined)	-9%	?	-19%	?	?	?
CC(C)=CC(=O)Nc1ccccc1SCc1ccsc1	.	.	26%	.	.	.
Cc1[nH]c2ccccc2c1C1(O)C(=O)N(Cc2ccccc2)c2ccc(Br)cc21 (centres undefined)	.	4.6µM*	?	4.1µM*	.	.
CC(C)(C)[C@@H]1COC(=O)[C@H](Cc2ccc(F)cc2)C/C=C\C[C@@H](CC(=O)N(CCO)Cc2ccccc2)C(=O)N1	-1%	21µM*	-4%	16µM*	-3	2%
